Compound activity from PubChem BioAssay.
A selection: hits, their analogues and other compounds. The true share with any hit is near 6.6%.
SW480 rereplic: induces DNA re-replication in SW480 colon adenocarcinoma cells. SW480 DNA re-replication, Hoechst DNA content imaging, 48 h. Potency, µM (series often up to 46.1 µM), for inactives: top-dose re-replication activation, hits mostly activators. actives 1.8% (n = 340,000); also: % of control where 0% means no effect; nearly all actives have a fitted effect of over 55% in size
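DNA re-replication was detected as more nuclei of elevated Hoechst intensity after 48 hr exposure to compound (23 nL pinned per well of 250 cells).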
KB-V1 cytotox: kills drug-selected multidrug resistant KB-V1 cells; KB-V1 MDR cells viability, CellTiter-Glo, 72 h; Potency, µM (series often up to 46.1 µM), hits mostly cytotoxic; actives 3.4% (n = 400,000); AID 1347076; also: % is scaled to controls: 0 for no effect and ±100 for the full control effect; nearly all actives have a fitted effect of over 60% in size
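Cytotoxicity toward P-gp-expressing KB-V1 cells was determined as loss of CellTiter-Glo luminescence after 72 h at 37 degrees C. Compounds were tested in quantitative HTS format across a concentration range, with curves fitted to normalized data.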
TSG101-PTAP inh: blocks PTAP/TSG101 interaction to inhibit HIV-1 budding; Q99816; Fluorescence polarization, FITC-PTAP peptide / Tsg101 binding; Potency, µM (top dose mostly 115 µM), without a hit: top-dose activity change, negative = inhibition, most hits filed as inhibitors; 340,000 tested, under 10 active; AID 493005; active = well fitted inhibition curve with a large enough effect in the main read-out, with a control signal flat, not every such curve was filed as active; inconclusive = small, poorly fitted or top-dose-only effect, or effect the other way, or a change in a side signal; inactive = no such curve, though single readings can be large or run the other way; also: % of control where 0% means no effect
Target sequence (Q99816 whole entry, looked up): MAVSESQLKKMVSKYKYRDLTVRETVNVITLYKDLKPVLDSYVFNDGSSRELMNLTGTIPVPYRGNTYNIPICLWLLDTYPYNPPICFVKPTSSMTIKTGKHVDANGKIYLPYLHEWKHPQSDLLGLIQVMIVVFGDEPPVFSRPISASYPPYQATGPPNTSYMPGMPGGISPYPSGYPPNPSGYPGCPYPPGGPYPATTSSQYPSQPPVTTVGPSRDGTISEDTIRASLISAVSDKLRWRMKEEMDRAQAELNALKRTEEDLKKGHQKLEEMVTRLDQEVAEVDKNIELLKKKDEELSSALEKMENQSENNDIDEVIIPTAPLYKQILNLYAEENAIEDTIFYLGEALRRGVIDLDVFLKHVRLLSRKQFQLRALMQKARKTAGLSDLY
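Tsg101 binding domain (10 uM final) was mixed with compound and a FITC-labeled PTAP peptide (50 nM final) in HEPES pH 7.5 buffer with NaCl, Tween 20, EDTA and TCEP; fluorescence polarization was read after 20 min at r.t.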
MCF10A rerep: induces DNA re-replication in MCF 10a normal breast cells | MCF 10A DNA re-replication, Hoechst nuclear intensity, 48 h | Potency, µM (series often up to 46.1 µM), for the others: at the highest dose activity, positive = re-replication, most hits filed as activators | actives 2.9% (n = 350,000) | AID 624296; also: % of control where 0% means no effect; nearly all actives have a fitted effect of over 50% in size
RGS4 inhibitor: blocks human RGS4-accelerated GTP hydrolysis; AID 504845; actives 0.039% (n = 390,000); Transcreener GDP fluorescence polarization, RGS4-accelerated GTP hydrolysis; Potency, µM (titrated, usually from 114 µM), for the others: top-dose activity change, negative = inhibition, hits mostly inhibitors; P49798; also: % is scaled to controls: 0 for no effect and ±100 for the full control effect; nearly all actives have a fitted effect of over 75% in size
Target sequence (P49798 whole entry, looked up): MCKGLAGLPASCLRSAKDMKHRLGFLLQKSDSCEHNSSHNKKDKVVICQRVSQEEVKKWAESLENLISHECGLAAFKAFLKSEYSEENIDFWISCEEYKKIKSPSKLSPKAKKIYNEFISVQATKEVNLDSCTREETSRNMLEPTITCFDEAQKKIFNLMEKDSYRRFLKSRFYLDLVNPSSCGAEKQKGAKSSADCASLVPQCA
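MLSMR compounds (23 nl, pin-transferred) preincubated 10 min at room temperature with a 500nM (2x) first reagent, then RGS4 at 900nM (2x) plus Transcreener GDP mix added; fluorescence polarization (620/688 nm) read before and after 90 min at 30 °C.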
KB-3-1 tox: KB-3-1 parental cell cytotoxicity. actives 1.4% (n = 400,000). KB-3-1 viability, CellTiter-Glo ATP luminescence, 72 h. AID 1347075. Potency, µM (titrated, usually from 46.1 µM), usual class: cytotoxic; also: % is scaled to controls: 0 for no effect and ±100 for the full control effect; nearly all actives have a fitted effect of over 60% in size
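Multi-concentration cytotoxicity screen in KB-3-1 cells grown in DMEM lacking phenol red with 10% FBS. After 72 h at 37 °C with compound, ATP-dependent luminescence was recorded.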
* = called active by the depositor; i = inactive; ? = inconclusive; nt = not tested or not shown; ! = repeats disagree; [ ] = remark or other dose. Unless noted, calls follow the shape of the dose curve; as a rule, active = well fitted curve in the direction sought with a large enough effect; inconclusive = small, poorly fitted or top-dose-only effect, or another doubt; inactive = no such curve, though single readings can be large; an effect the other way counts as inactive or inconclusive. Potency is read from the fitted curve at half-maximal effect.

SMILES | SW480 rereplic | KB-V1 cytotox | TSG101-PTAP inh | MCF10A rerep | RGS4 inhibitor | KB-3-1 tox
Cc1ccc(-c2n[nH]c(=O)c3ccccc23)cc1S(=O)(=O)N(C)C | -5.1% | i | -3.8% | 22.0% | 13.2% | i
CCN(C(=O)CCc1nc(-c2ccc(C)cc2)no1)c1cccc(C(F)(F)F)c1 | nt | i | nt | nt | 3.5% | i
Cc1ccc(NC(=O)Nc2nnc(SCC(=O)N(C(C)C)C(C)C)s2)cc1 | nt | nt | nt | nt | -7.9% | nt
CCc1cccc(NC(=O)CSC2=Nc3ccccc3N=C(c3ccc(F)cc3)C2)c1 | nt | i | nt | nt | 4.9% | i
Cc1cc(C)c2sc(N(Cc3cccnc3)C(=O)CCOc3ccccc3)nc2c1 | nt | i | nt | nt | -40.4% | i
CCOC(=O)c1c(C)[nH]c(C(=O)OCC(=O)Nc2ccccc2)c1C | -2.8% | i | 0.9% | -5.3% | 2.8% | i
CN(C)CCSc1nnc(-c2ccccc2)o1 | -5.4% | i | -2.4% | ? | 3.5%[11.4 µM] | i
O=C(Nc1cccc2c1CCCC2)c1cc([N+](=O)[O-])ccc1Cl | -2.9%[9.22 µM] | ? | -4.4% | ? | -27.3% | 23.1µM*
O=C1c2ccccc2-n2c1nc1ccccc1c2=O | 1.16µM* | ? | 3.2% | 8.1% | 2.9% | ?
CC1=C(C(=O)Nc2ccc(C)cn2)C(c2cnn(C)c2)C2=C(CCCC2=O)N1 (centres undefined) | 0.517µM* | ? | -3.8% | -0.4% | 9.0% | i
O=C(NC1CCCCC1)c1ccc(COCC(F)(F)F)o1 | 3.2% | i | -5.4% | 8.8% | 16.8% | i
CC(C)c1cc(N2CCN(C(=O)c3ccco3)CC2)n2c(nc3ccccc32)c1C#N | 28.7% | i | -5.7% | 23.1µM* | -45.6% | i
COC(=O)c1cc2oc3ccccc3c2n1Cc1c(F)cccc1Cl | nt | nt | nt | nt | 19.4% | nt
CCOC(=O)c1cc2c(ccn2C)n1CC(=O)N(Cc1ccccc1)c1ccc(F)cc1 | 18.2% | ? | 2.3% | ? | -3.2% | i
CC(=O)Nc1ccc(NC(=O)C(C)OC(=O)c2ccc(S(=O)(=O)N3CCCCCC3)cc2)cc1 (centres undefined) | ? | ? | -8.2% | 14.6µM* | 19.0% | ?
COc1ccc(NC(=O)N2CCN(c3cccc(C(F)(F)F)c3)CC2)cc1OC | 1.1% | 13µM* | -0.7% | 5.1% | -11.0% | i
COc1ccc(-n2c(-c3ccccc3)cc3c2CCCC3=O)cc1 | 3.2% | 11.6µM* | -2.2% | ? | 14.7% | ?
O=C(C1CC(c2ccc(F)cc2)=NO1)N1CCCCC1 (centres undefined) | -24.8% | i | -9.1% | 5.2% | -17.0% | i
Cc1ccc(NC(=O)C(OC(=O)c2ccc(O)cc2)c2ccccc2)cc1Cl (centres undefined) | 5.1% | i | -7.6% | 25.9µM* | -22.7% | i
Cc1cccc2cc(/C=N/NC(=O)c3ccccc3O)c(Cl)nc12 | nt | ? | -5.5% | 7.31µM* | -12.5% | i
COc1ccccc1CN(Cc1nc2ccccc2c(=O)[nH]1)C(=O)Nc1ccccc1C | 10.1% | i | -7.6% | ? | 5.3% | i
CCN(CC)S(=O)(=O)c1ccc(NC(=O)C2c3ccccc3Oc3ccccc32)cc1 | 1.6% | 18.4µM* | 0.2% | -38.0% | 14.1% | i
COc1cc(S(=O)(=O)Nc2ccc(C)cc2)ccc1NC(=O)c1ccncc1 | -4.4% | ? | 0.7% | 3.7% | 7.3% | i
CCOc1ccccc1NC(=O)c1nnn(CC(=O)Nc2ccc3c(c2)OCO3)c1N | -21.1% | ? | -2.3% | 6.3% | -0.9% | ?
CC1CCCN(CCCNC(=O)c2ccc3c(c2)N(Cc2ccc(F)cc2)C(=O)c2ccccc2S3=O)C1 (centres undefined) | 20.6µM* | i | -6.7% | 1.7% | 19.7% | i
SMILES | SW480 rereplic | KB-V1 cytotox | TSG101-PTAP inh | MCF10A rerep | RGS4 inhibitor | KB-3-1 tox
CCc1cccc(C)c1NC(=O)Cn1ccn(-c2cccc(OC)c2)c(=O)c1=O | nt | nt | nt | nt | 9.6% | nt
CCCn1c(=O)c(C(=O)Nc2ccccc2)c(O)c2ccccc21 | -3.2% | 23.1µM* | 1.9% | 5.9% | -6.4% | ?
CCCNc1nc2c(c(=O)n(C)c(=O)n2C)n1Cc1cccc(C)c1 | 11.2% | 9.2µM* | -2.5% | 4.9% | 4.3% | ?
CCn1c(=O)c(=O)[nH]c2cc(C(=O)NC3CCCc4ccccc43)ccc21 (centres undefined) | ? | i | -0.5% | ? | -7.2% | 10.3µM*
Cc1ccc(C)c(CN2CCC(CNC(=O)Nc3ccc(C)c(C)c3)CC2)c1 | ? | 18.4µM* | -3.3% | ? | 0.2% | ?
C=C1C=C(C(F)F)n2ncc(C(=O)NCCc3ccc(Cl)cc3)c2N1 | nt | i | nt | nt | nt | i
Cc1cc(-c2ccc(C)c(S(=O)(=O)Nc3ccccc3C(F)(F)F)c2)on1 | nt | nt | nt | nt | 10.4% | nt
CCOc1ccc(NC(=O)CC2C(=O)N(c3ccccc3)C(=O)N2C2CCCCC2)cc1 (centres undefined) | nt | i | nt | nt | -12.1% | i
Cc1ccc(NC(=O)c2ccco2)c(NC(=O)COc2ccccc2)c1 | -43.1% | i | -6.5% | -20.7% | -27.5% | i
CCN(CC(=O)Nc1ccc(OC)cc1)C(=O)c1cc(-c2cccs2)nn1-c1ccccc1 | -4.4% | 20.6µM* | -1.5% | ? | 6.2% | i
O=C(O)c1ccc(NC2=C(Cl)C(=O)c3ccccc3C2=O)cc1 | ? | i | -10.0% | ? | ? | ?
Cc1nonc1NC(=O)CSc1nc(CCC2CCCC2)nc2ccccc12 | -4.5% | i | -1.4% | 7.31µM* | 14.3% | i
CCOC(=O)c1c(C)[nH]c(C(=O)CN2C(=O)NC(C)(c3ccc4ccccc4c3)C2=O)c1C (centres undefined) | 12.7% | 10.3µM* | nt | -1.6% | 6.8% | i
CCc1ccc(N(C2C=CS(=O)(=O)C2)S(=O)(=O)c2ccccc2)cc1 (centres undefined) | ? | i | -4.8% | ? | 1.2% | i
CN(C)CCCNC(=O)c1cc2sc3ccccc3c2s1 | ? | i | -7.7% | 7.31µM* | 5.3% | i
Fc1ccc(/C=C2\CCCC3=C2Nc2ncnn2C3c2ccc(F)cc2)cc1 (centres undefined) | 23.1µM* | ? | -5.6% | 5.8µM* | 11.8%[11.4 µM] | 20.6µM*
O=C(CSc1ccccn1)Nc1nonc1[N+](=O)[O-] | 2.5% | 10.3µM* | 4.0% | 6.9% | -10.3% | ?
CCS(=O)(=O)c1ccc(N=Nc2ccc(O)c3ncccc23)c(OC)c1 | 4.61µM* | ? | -4.3% | ? | -32.8% | 14.6µM*
CC(C)(C)C1CCc2onc(C(=O)Nc3ccc4c(c3)OCO4)c2C1 (centres undefined) | -15.5% | i | -1.7% | ? | 9.9% | i
CCCc1cc(=O)[nH]c(Nc2cc(Cl)cc(Cl)c2)n1 | nt | ? | nt | nt | -6.4% | ?
CCn1c(SCC(=O)N2CCCc3ccccc32)nc2ccccc2c1=O | 1.9% | 10.3µM* | -7.6% | 23.1µM* | 8.7% | i
